Screens as filed in PubChem BioAssay.
Only some compounds are listed: those with a hit (about 6.7% of all), similar ones and a draw of the others.
BoNT F protease: inhibitors of Botulinum neurotoxin F light chain protease | Multiplex microsphere protease cleavage assay, flow cytometry | inhibition, % at 10 µM | 360,000 compounds, 0.22% hits | AID 588497; in the data active = inhibition above about 35%, passing the limit was not always enough; inconclusive = no clear call, values can overlap the other calls; note: plate controls were buffer without enzyme for full effect and enzyme alone for no effect
FBA Mtb inh: Mtb fructose-bisphosphate aldolase inhibition; purified M. tuberculosis FBA, fluorescence read-out; inhibition, % at 1 µM; 360,000 compounds, 2.3% hits; in the data active = inhibition above about 27%;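 note: 0% = vehicle and 100% = reference inhibitor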
Target sequence (P9WQA3 whole entry, looked up): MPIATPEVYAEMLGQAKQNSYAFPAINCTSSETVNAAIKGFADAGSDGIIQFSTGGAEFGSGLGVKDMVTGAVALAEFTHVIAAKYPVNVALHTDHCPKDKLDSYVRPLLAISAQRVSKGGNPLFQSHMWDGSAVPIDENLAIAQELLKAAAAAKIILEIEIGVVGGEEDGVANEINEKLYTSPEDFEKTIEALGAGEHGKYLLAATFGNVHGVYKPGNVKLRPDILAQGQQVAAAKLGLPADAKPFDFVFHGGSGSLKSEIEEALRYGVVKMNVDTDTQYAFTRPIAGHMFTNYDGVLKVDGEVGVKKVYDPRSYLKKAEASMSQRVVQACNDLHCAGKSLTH
GDH-TPI inh: inhibits GDH-TPI coupling enzymes, artifact for Mtb FBA screen; 360,000 compounds, 1.2% hits; inhibition, % at 4.8 µM; GDH-TPI coupled enzyme counterscreen, NADH absorbance; AID 588335; in the data active = inhibition above about 30%;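 note: 0% = DMSO wells and 100% = wells lacking the enzyme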
Bead autofluor: counter-screen for toxin protease inhibitors: compound fluorescence | compound autofluorescence counterscreen, microsphere flow cytometry; stronger effect = higher value | fluorescence intensity (no concentration beside the values) | 360,000 compounds, 3.1% hits | AID 624483; in the data active = fluorescence intensity above about 16000; inconclusive = no clear call, values can overlap the other calls
Anthrax LF inh2: anthrax lethal factor protease inhibition. multiplex microsphere protease cleavage assay, LF. inhibition, % at 10 µM. 360,000 compounds, 0.12% hits; note: plate controls were buffer without enzyme for full effect and enzyme alone for no effect
BoNT A protease: inhibitors of Botulinum neurotoxin A light chain protease | multiplex microsphere protease substrate cleavage, flow cytometry | inhibition, % at 10 µM | 360,000 compounds, 0.17% hits | AID 588499; note: plate controls were buffer without enzyme for full effect and enzyme alone for no effect
* hit, by the source's call; ? = inconclusive; + = active, no number. Cut-off read from the data, not from the text of the source, unless noted: active = inhibition above about 30%; inconclusive = no clear call, values can overlap the other calls; inactive = below that.

SMILES	BoNT F protease	FBA Mtb inh	GDH-TPI inh	Bead autofluor	Anthrax LF inh2	BoNT A protease
Nc1c(C(=O)N/N=C/c2ccc([N+](=O)[O-])cc2)cnn1-c1ccccc1	?	0	18	3587	0	2
CC1(C)C([N+](=O)[O-])C(c2ccc(O)cc2)NC(c2ccc(O)cc2)C1[N+](=O)[O-] (stereo not drawn)	20	2	1	9923	4	4
CCOc1cc(/C=C2\NC(=O)NC2=O)cc([N+](=O)[O-])c1O	-3	-4	32*	4407	0	1
CCOC(=O)Cc1csc(NC(=O)c2c(-c3c(F)cccc3Cl)noc2C)n1	5	-2	7	21863*	-5	4
Cc1ccc(Cn2c(=O)c3ccccc3n3c(SCC(=O)N4CCCCC4C)nnc23)cc1 (stereo not drawn)	2	5	-2	19920*	2	?
Cc1ncsc1C(=O)NCc1ccc(N2CCCC2=O)cc1	3	1	5	16227*	-2	0
CN(C)c1ccc(C=Nc2cnn(C)c2C(N)=O)cc1	-2	-2	35*	4927	0	-1
O=C(c1cc(Cl)cc(Cl)c1)N1CCOCC1	2	1	-4	20304*	0	1
CCOC(=O)N1CCN(C(=O)c2ccc3oc(CCc4ccccc4)nc3c2)CC1	4	-2	6	3879	4	0
O=C(CCN1C(=O)S/C(=C/c2ccc(F)cc2)C1=O)Nc1ccc(O)c(C(=O)O)c1	3	3	32*	5606	1	1
COc1ccc(C(C)=NOC(=O)c2c(-c3ccccc3Cl)noc2C)cc1CN1CCOCC1	-6	-1	11	3893	1	0
COc1ccc2cc3cc(C(=O)NCC4CCCO4)oc3nc2c1 (stereo not drawn)	-18	+	30	4001	-5	0
CCOC(=O)C1=C(C)NC(=O)NC1c1ccc(N(C)C)cc1 (stereo not drawn)	-9	1	-4	5969	-6	0
Cc1c(/C=N/NC(=O)C(C)(C)Oc2ccc(Cl)cc2)cnn1C	-11	0	3	11508	0	-1
COC(=O)C(=Cc1ccc(-c2ccsc2C(=O)OC)o1)C(=O)OC	-7	-2	20	5741	-4	-1
CN(C)S(=O)(=O)c1ccc(C(=O)OCc2ccc(C#N)cc2)cc1	-1	-1	-5	2965	0	0
CCN(CC)c1ccc(O)c(C=Nc2ccc(C)c(C)c2)c1	7	-3	26	2838	23	50*
CN(C)c1ccc(C=Nc2ccc(N(C)C)cc2)cc1	-31	-1	32*	1945	-8	1
Cc1[nH]c(=O)c(C#N)c2c1COC(C)(C)C2	-11	9	-4	4176	-6	0
Cc1[nH]c(=O)c(C#N)c2c1CSC(C)(C)C2	2	2	18	11326	-4	-1
CCc1ccccc1NC(=O)Cn1nnc(-c2cccnc2)n1	2	-3	-8	22832*	-1	0
CC(=O)Nc1ccc2oc(-c3ccccc3)nc2c1	-6	173*	-1	4399	-3	-1
Cc1cc(C(=O)COC(=O)/C=C/c2cccc(Br)c2)c(C)n1C	7	-3	3	5150	-2	0
COc1ccc(C2C(C(=O)Nc3cccnc3)=C(C)Nc3nc(-c4cccs4)nn32)cc1 (stereo not drawn)	-2	1	25	21944*	-2	0
O=C(N/N=C/c1c[nH]c2ccccc12)c1cc(-c2ccccc2)n[nH]1	0	-6	37*	2654	-2	-1
SMILES	BoNT F protease	FBA Mtb inh	GDH-TPI inh	Bead autofluor	Anthrax LF inh2	BoNT A protease
O=C(COC(=O)c1cnccn1)NCCc1ccccc1	1	1	6	?	-14	0
CC(=O)c1ccc(NC(=O)CSCCO)cc1	-1	0	-3	19947*	-5	0
Cc1cc2oc3cc(NCCC4CCCN4C)ccc3c(=O)c2cc1C (stereo not drawn)	-12	+	23	5095	-4	0
CCCSCCCNC(=O)Cn1nc(CC)n2c(cc3c(OC)cccc32)c1=O	9	24	0	3956	-10	-2
Cn1cc(Br)c(C(=O)NN2C(=O)C3C(C2=O)C2C=CC3C23CC3)n1 (stereo not drawn)	-5	0	-10	4516	0	0
CCN1/C(=N\N)c2cccc3cccc1c23	-55	-2	6	3325	-10	39*
Cc1cc(OCC(=O)C(C)(C)C)c2c(C)c(C)c(=O)oc2c1	3	49*	5	3292	-2	0
CCCCOc1c(Br)cc(CNCCCN2CCOCC2)cc1OC	-15	1	-10	3017	5	0
